High-throughput results (PubChem)
Compounds with a hit are over-represented: about 2.6% of the library has one in this group of screens.
PHOSPHO1 inh – PubChem AID 1565. Phosphoethanolamine/phosphocholine phosphatase (Homo sapiens), Q8TCT1. recombinant PHOSPHO1, absorbance phosphatase assay. inhibition, % at 13.3 µM. actives 1.1% (n = 290,000); in the data active = inhibition above about 60%
Target sequence (Q8TCT1 whole entry, looked up): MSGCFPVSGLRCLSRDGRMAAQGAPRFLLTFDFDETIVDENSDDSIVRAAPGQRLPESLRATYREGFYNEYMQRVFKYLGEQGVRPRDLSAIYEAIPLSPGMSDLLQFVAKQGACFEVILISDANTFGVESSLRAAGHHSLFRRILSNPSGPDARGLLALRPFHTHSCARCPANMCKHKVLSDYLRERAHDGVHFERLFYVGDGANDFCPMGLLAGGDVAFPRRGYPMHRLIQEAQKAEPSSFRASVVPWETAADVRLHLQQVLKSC
eIF4H FP inh – human eIF4H binding inhibitors, primary screen, translation initiation inhibitor project, biochemical, uHTS, fluorescence polarization. eIF4H fluorescence polarization binding assay. actives 0.94% (n = 290,000). inhibition, % at 35 µM. Eukaryotic translation initiation factor 4H (Homo sapiens), Q15056. AID 2012, 2009;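 note: calls also rest on retests at 20 µM and on dose response follow-up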
MLLE-PAM2 inh – inhibitors of PABP1 MLLE–PAM2 peptide binding, primary screen, biochemical, fluorescence polarization, FITC-PAM2, GST-MLLE. inhibition, % at 20 µM. actives 0.36% (n = 360,000). Polyadenylate-binding protein 1 (Homo sapiens), P11940; in the data active = inhibition above about 35%, passing the limit was not always enough
A3G deaminase – APOBEC3G DNA deaminase inhibitors, primary screen, biochemical, fluorescence, single-stranded DNA substrate, uHTS | DNA dC->dU-editing enzyme APOBEC-3G (Homo sapiens), Q9HC16 | recombinant A3G, ssDNA deamination FAM/TAMRA fluorescence | inhibition, % at 20 µM | actives 0.28% (n = 330,000) | AID 493012, 2011;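 active = inhibition of at least 40% at 20 µM, with no more than 30% in the related APOBEC3A deaminase screen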
Target sequence (Q9HC16 whole entry, looked up): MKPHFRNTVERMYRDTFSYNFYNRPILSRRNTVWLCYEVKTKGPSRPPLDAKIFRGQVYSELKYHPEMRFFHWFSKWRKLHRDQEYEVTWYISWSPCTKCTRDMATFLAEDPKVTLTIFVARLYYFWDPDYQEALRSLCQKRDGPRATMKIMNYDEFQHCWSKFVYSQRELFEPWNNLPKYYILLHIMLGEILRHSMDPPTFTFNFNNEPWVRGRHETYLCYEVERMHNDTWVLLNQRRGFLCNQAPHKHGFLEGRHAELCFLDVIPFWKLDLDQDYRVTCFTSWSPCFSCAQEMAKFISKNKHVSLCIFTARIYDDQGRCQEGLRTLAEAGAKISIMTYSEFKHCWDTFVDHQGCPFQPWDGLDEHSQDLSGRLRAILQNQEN
PABP polyA inh – PABP poly(A) RNA binding inhibitors, primary screen, biochemical, fluorescence polarization, uHTS. calls only at 35 µM. actives 1% (n = 290,000);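 note: calls also rest on retests at 20 µM and on dose response follow-up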
A3A deaminase – APOBEC3A ssDNA deaminase inhibitors, primary screen, selectivity assay for APOBEC3G inhibitor project, biochemical, FAM/TAMRA oligo cleavage fluorescence. recombinant A3A, FAM/TAMRA ssDNA deamination fluorescence. AID 493011, 2011. actives 0.41% (n = 330,000). DNA dC->dU-editing enzyme APOBEC-3A (Homo sapiens), P31941. inhibition, % at 20 µM;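 active = at least 40% inhibition at 20 µM here, with at most 30% in a related deaminase screen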
APOBEC3A confirm – APOBEC3A deaminase inhibitors, retest, confirmation, selectivity assay for APOBEC3G inhibitor project, biochemical, single concentration, fluorescence readout; actives 63% (n = 1,400); AID 493151, 2011; inhibition, % at 20 µM; recombinant A3A, ssDNA deaminase UDG fluorescence assay; shares compounds with A3A deaminase;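 active = inhibition reaching a set limit, 80% of the first screen's cutoff, at 20 µM in any replicate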
UDG A3A counter – E. coli UDG inhibitors, confirmation, counter-screen for APOBEC3A inhibitor project, biochemical, single concentration, fluorescence, FAM/TAMRA oligo. shares compounds with A3A deaminase. inhibition, % at 20 µM. 1,000 tested, under 10 active. AID 504714, 2011. UDG counterscreen, FAM/TAMRA uracil oligo fluorescence
Large screens that a line does not name were inactive (follow-up assays come after a bar, where shown). Unless noted, the rule behind the calls is not given here.

Cc1c(C(=O)O)sc2nc(SCC(=O)Nc3ccc(S(=O)(=O)NC(C)(C)C)cc3)[nH]c(=O)c12	none
CN(C)CCN(Cc1ccccc1)C(=O)[C@H](Cc1ccccc1)N1C(=O)c2ccccc2C1=O	A3A deaminase 42 | APOBEC3A confirm inactive
C=CCNC(=O)Cn1nc(-c2ccccc2)ccc1=O	A3A deaminase 61 | APOBEC3A confirm inactive
CC1(OC(=O)CCc2ccccc2)C(=O)C=C2C=C(c3ccc(C#N)cc3)N(Cc3ccccc3)C=C2C1=O (centres undefined)	none
Cc1ccc2c(C)c(C(=O)NCc3ccc(S(N)(=O)=O)cc3)oc2c1	none
CC1CCCC(NC(=O)CCNC(=O)c2ccccc2Cl)C1C (centres undefined)	none (no result: PHOSPHO1 inh, eIF4H FP inh, PABP polyA inh)
O=S1(=O)N(Cc2ccccc2F)CCCN1Cc1c(F)cccc1Cl	none
COc1ccc(/C=N/OC(=O)Nc2ccccc2OC)cc1	A3A deaminase 97.2 | APOBEC3A confirm inactive | UDG A3A counter inactive
COC(=O)C1=C(C)N(Cc2ccccc2)C(=NCCCCO)N[C@H]1c1ccccc1	PABP polyA inh active, A3A deaminase 51.5 (no result: MLLE-PAM2 inh) | APOBEC3A confirm 74.6 | UDG A3A counter inactive
c1ccc(Cn2nnnc2C(c2cccnc2)N2CCN(c3ccccc3)CC2)cc1 (centres undefined)	none
CC1(C(=O)NCc2ccc3c(c2)OCO3)CCN1C(=O)Cc1ccc(Cl)cc1Cl (centres undefined)	none (no result: PHOSPHO1 inh, eIF4H FP inh, A3G deaminase, PABP polyA inh, A3A deaminase)
C(C#CCCCCCCCCC[n+]1ccccc1)#CCCCCCCCCC[n+]1ccccc1	none (no result: A3G deaminase, A3A deaminase)
Cn1c(=O)c2ncn(CC(=O)NC3CCCCCC3)c2n(C)c1=O	PHOSPHO1 inh 84, PABP polyA inh active, A3A deaminase 43 | APOBEC3A confirm inactive
Cc1[nH]n(-c2cccc(Cl)c2)c(=O)c1C=NCc1ccco1	A3A deaminase 44 | APOBEC3A confirm inactive
CCCCn1c2c(c(=N)c3c1CCC3)CCC2	PHOSPHO1 inh 95.3, A3A deaminase 62.7 | APOBEC3A confirm 77.9 | UDG A3A counter inactive
COc1cc(NC(=O)N2CCc3nc(NCc4cccc(Oc5ccccc5)c4)ncc3C2)cc(OC)c1OC	none (no result: PHOSPHO1 inh, eIF4H FP inh, A3G deaminase, PABP polyA inh, A3A deaminase)
CN(Cc1ccccc1)C(=O)c1ncn(C)c1C(=O)N(C)Cc1ccccc1	A3A deaminase 60 (no result: PHOSPHO1 inh, eIF4H FP inh, PABP polyA inh) | APOBEC3A confirm 67 | UDG A3A counter inactive
CC(C)(C)C1=Nn2c(nnc2-c2ccccc2F)SC1	none
CC[N+](CC)(CC)CCOc1ccc(/C=C/c2ccccc2)cc1	A3A deaminase 49 (no result: PHOSPHO1 inh, eIF4H FP inh, PABP polyA inh) | APOBEC3A confirm 76 | UDG A3A counter inactive
CCN(CC)C(=O)c1ncn(C)c1C(=O)N(CC)CC	A3A deaminase 51 (no result: PHOSPHO1 inh, eIF4H FP inh, PABP polyA inh) | APOBEC3A confirm 64 | UDG A3A counter inactive
N#Cc1cccc(S(=O)(=O)Nc2c(NC3CCCCC3)c3ccccc3oc2=O)c1	none
CC1(C)CC(N2CCOCC2)=CC(=[N+]2CCOCC2)C1	A3A deaminase 66.2 | APOBEC3A confirm 69.3 | UDG A3A counter inactive
CC1C[N+](=C2C=C(N3CCOCC3)CC(C)(C)C2)CC(C)O1 (centres undefined)	A3A deaminase 56.9 | APOBEC3A confirm 65.5 | UDG A3A counter inactive
O=C(COC(=O)Cc1ccc(Br)cc1)NCC1CCCCC1	none
CCN(CC)CCNC(=O)c1ccc(NC(=O)c2cc(S(=O)(=O)N3CCCCC3)ccc2C)cc1	none (no result: PHOSPHO1 inh, eIF4H FP inh, PABP polyA inh)
CCCCc1ccc(S(=O)(=O)NC(=O)C2(C)CCN2C(=O)CC2CC2)cc1 (centres undefined)	none (no result: PHOSPHO1 inh, eIF4H FP inh, A3G deaminase, PABP polyA inh, A3A deaminase)
N#Cc1ccc(NC(=S)Nc2ccccc2)cc1	A3A deaminase 44 | APOBEC3A confirm inactive | UDG A3A counter inactive
CN(C)c1ccc(N=Nc2ccc(C(=O)O)cc2)cc1	eIF4H FP inh 70, PABP polyA inh active, A3A deaminase 64 | APOBEC3A confirm 54 | UDG A3A counter inactive
CC(=O)N(C)c1ccc(NC(=S)NC(=O)/C=C/c2ccco2)cc1	none (no result: eIF4H FP inh, PABP polyA inh)
O=C(CSc1n[nH]c(-c2ccncc2)n1)Nc1ccc(Cl)c(Cl)c1	A3A deaminase 59 | APOBEC3A confirm 48 | UDG A3A counter inactive
Cc1c(-c2ccnc3cc(C(=O)O)nn23)cnn1C	A3A deaminase 49 | APOBEC3A confirm 32 | UDG A3A counter inactive
O=C(CNC(=O)OCc1ccccc1)Nc1ccc(F)cc1	A3A deaminase 67 (no result: PHOSPHO1 inh, eIF4H FP inh, PABP polyA inh) | APOBEC3A confirm 70 | UDG A3A counter inactive
COc1ccc(/C=C/C2=CCN(Cc3ccc(OC)cc3)CC2)cc1	none
NC(N)=Nc1nc(-c2ccccc2)c2cc(F)ccc2n1	none
Cc1ccccc1/C=N/n1c(-c2cc(-c3ccccc3)n[nH]2)n[nH]c1=S	none
CNC(=O)C[C@H]1C(=O)N(CCc2ccccc2)C[C@@H]1CSC	none (no result: PHOSPHO1 inh, eIF4H FP inh, A3G deaminase, PABP polyA inh, A3A deaminase)
CN1CC[n+]2c(CN3C(=O)c4ccccc4C3=O)csc21	A3A deaminase 51 | APOBEC3A confirm 79 | UDG A3A counter inactive
CCn1c(SCC(=O)NCc2ccccc2)nnc1C(CO)NC(=O)c1ccccc1 (centres undefined)	A3A deaminase 69 (no result: eIF4H FP inh, PABP polyA inh) | APOBEC3A confirm 62 | UDG A3A counter inactive
CCn1c(/C=C/c2cc[n+](C)cc2)nc2ccccc21	PABP polyA inh active, A3A deaminase 52.6 | APOBEC3A confirm 46.6
COC(=O)C1=C(C)N(Cc2ccccc2)C(=NCCc2cccnc2)N[C@H]1c1ccc(Br)cc1	A3A deaminase 44.9 (no result: PHOSPHO1 inh, eIF4H FP inh, PABP polyA inh) | APOBEC3A confirm 54.3 | UDG A3A counter inactive
O=[N+]([O-])/C(C(Cl)=C(Cl)Cl)=C(\Sc1ccccc1)N1CCCCC1	none
Cc1ccccc1NS(=O)(=O)c1ccc(C(=O)NCC(c2ccco2)N2CCCCC2)cc1 (centres undefined)	none (no result: PHOSPHO1 inh, eIF4H FP inh, PABP polyA inh)
COc1ccc(/C=C2\Oc3cc(OCC(=O)N4CC(O)C[C@H]4C(=O)O)ccc3C2=O)cc1OC (some centres undefined)	none
CS(=O)(=O)N(CC(=O)Nc1ccccc1C(=O)N1CCCC1)c1ccc2c(c1)OCO2	none
O=C(CSc1nnnn1-c1ccccc1)Nc1ccc(N2CCOCC2)c(Cl)c1	A3A deaminase 63.6 | APOBEC3A confirm 54.9 | UDG A3A counter inactive
Oc1ccc(Nc2nc3ccccc3nc2Nc2ccc(O)cc2)cc1	PHOSPHO1 inh 99.8, A3A deaminase 41.9 | APOBEC3A confirm 42.9 | UDG A3A counter inactive
C[n+]1cc(C(=O)N2CCCCC2)ccc1/C=C/c1c[nH]c2ccccc12	eIF4H FP inh inconclusive, PABP polyA inh inconclusive, A3A deaminase 75 | APOBEC3A confirm 73 | UDG A3A counter inactive
CCOC(=O)C1=C(C)N=c2s/c(=C\c3ccc(C(=O)O)cc3)c(=O)n2C1c1ccc(OC)cc1OC (centres undefined)	none (no result: PHOSPHO1 inh, eIF4H FP inh, A3G deaminase, PABP polyA inh, A3A deaminase)
CCOC(=O)C1(CC2CCCCO2)CCN(Cc2cn[nH]c2-c2cccc(F)c2)CC1 (centres undefined)	none
CC1=CC(C)(C)N(S(=O)(=O)c2ccc(C)cc2)c2ccc(C)cc21	none
